The source of these data is PubChem BioAssay (NCATS).

The test system of experiment [1] is Zika virus NS2B-NS3 protease (unlinked complex). The experiment in a line: Primary screen GU Rhodamine qHTS for Zika virus inhibitors: Unlinked NS2B-NS3 protease assay (AID 1347159). Note: nearly all actives have a fitted effect of over 60% in size. The gist of the method: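 Compounds, tested up to 114 microM, were incubated for 15 minutes with 25 nM unlinked NS2B-NS3 protease at pH 8.0. Cleavage of 1.5 microM Rhodamine110 substrate was then followed by fluorescence for 15 minutes.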
In general terms: In qHTS, concentration-response curves come from the screen itself.

Experiment [2] deals with Zika virus NS2B-NS3 protease (linked construct). Kind of experiment: Primary screen NINDS Rhodamine qHTS for Zika virus inhibitors (AID 1347160). Note: nearly all actives have a fitted effect of over 55% in size. The gist of the method:
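Percent inhibition, normalized to uninhibited and enzyme-free controls, is fitted to a 4-parameter Hill equation. Fluorescence change comes from a 15-min cleavage of 1.5 microM bis-peptide Rhodamine110 substrate by 25 nM linked NS2B-NS3 at room temperature.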

SMILES strings stand for the structures. Inconclusive results are not listed. Values without a mark were called inactive. Activity calls are given as the source filed them. Calls come from the whole dose curve; as a rule, active = well fitted inhibition curve with a large enough effect; inconclusive = small, poorly fitted or top-dose-only effect; inactive = no such curve, though single readings can be large or run the other way.
% is set by controls: 0 for no effect and ±100 for the full control effect.

On to `O=C(Nc1nc2ccccc2n1CCc1ccccc1)c1ccccc1`, for which the Potency result in experiment [1] and in experiment [2] was “inactive” throughout.
`CCCOC(c1cc2nccc(C(=O)O)c2[nH]1)c1ccccc1Cl` (stereo not given): the Potency result in experiment [1] and in experiment [2] was “inactive” in each case.
In the case of `C/C=C(\C)C(=O)O[C@H]1[C@@H](O[C@]2(COC(=O)CC(C)C)O[C@H](COC(=O)C(C)CC)[C@@H](OC(C)=O)[C@@H]2O)O[C@H](COC(C)=O)[C@@H](O)[C@@H]1O` (stereo not given in full), the Potency entry in experiment [1] and in experiment [2] was “inactive” throughout.
Take `CC(=O)N[C@@H](CCCCN)C(=O)N(C)[C@@H](CC(C)C)C(=O)N[C@H](C(=O)N(C)[C@@H](Cc1ccccc1)C(=O)N[C@H](Cc1ccccc1)C(N)=O)C(C)C`: the activity change, negative = inhibition is 0% [at 11.5 µM] in experiment [1] and 25% [at 4.91 µM] in experiment [2].
`COC(C(=O)N1Cc2[nH]nc(NC(=O)c3ccc(N4CCN(C)CC4)cc3)c2C1)c1ccccc1` (stereo not given): the Potency result in experiment [1] and in experiment [2] was “inactive” throughout.
In the case of `COc1ccc(CC2NCCc3c2[nH]c2ccc(C)cc32)cc1OC` (stereo not given), the Potency result in experiment [1] and in experiment [2] was “inactive” throughout.
Take `CC(=O)O[C@]1(C(C)=O)CC[C@H]2[C@@H]3C[C@H](C)C4=CC(=O)C=C[C@]4(C)[C@@]3(F)[C@@H](O)C[C@@]21C`: the Potency result in experiment [1] and in experiment [2] was “inactive” each time.
As to `NC1CCC(Nc2cc(-c3cccc(NCc4cccc(F)c4)n3)c(Cl)cn2)CC1` (stereo not given), the Potency result in experiment [1] and in experiment [2] was “inactive” in each case.
Consider `C=CC(C)(C)c1[nH]c2cc3c(cc2c1CC1NC(=O)C2CCCN2C1=O)C=CC(C)(C)O3` (stereo not given), for which the Potency result in experiment [1] and in experiment [2] was “inactive” each time.
As to `FC(F)(F)c1cc(-c2ncn(/C=C\c3nnco3)n2)cc(C(F)(F)F)c1`, the Potency result in experiment [1] and in experiment [2] was “inactive” throughout.
On to `CC(C)=CCC[C@](C)(O[C@@H]1O[C@H](CO[C@@H]2O[C@H](CO)[C@@H](O)[C@H](O)[C@H]2O)[C@@H](O)[C@H](O)[C@H]1O)C1CC[C@]2(C)[C@@H]1[C@H](O)CC1[C@@]3(C)CC[C@H](O[C@@H]4O[C@H](CO)[C@@H](O)[C@H](O)[C@H]4O[C@@H]4O[C@H](CO)[C@@H](O)[C@H](O)[C@H]4O)C(C)(C)[C@@H]3CC[C@]12C` (stereo not given in full), for which the Potency result in experiment [1] and in experiment [2] was “inactive” throughout.
As to `CC(=O)N[C@H]1[C@H](O[C@H]2CC[C@@]3(C)C(CC[C@]4(C)C3CC=C3C5CC(C)(C)CC[C@]5(C(=O)O)[C@H](O)C[C@]34C)C2(C)C)O[C@H](CO[C@@H]2OC[C@H](O)[C@H](O)[C@H]2O[C@@H]2OC[C@@H](O)[C@H](O)[C@H]2O)[C@@H](O)[C@@H]1O` (stereo not given in full), the Potency entry in experiment [1] and in experiment [2] was “inactive” in each case.
As for `CC(CCC1(O)OC2CC3C4CCC5CC(O[C@@H]6O[C@H](CO)[C@@H](O)[C@H](O)[C@H]6O[C@@H]6O[C@@H](C)[C@H](O)[C@@H](O)[C@H]6O)C(O)CC5(C)C4CCC3(C)C2C1C)CO[C@@H]1O[C@H](CO)[C@@H](O)[C@H](O)[C@H]1O` (stereo not given in full), the Potency result in experiment [1] and in experiment [2] was “inactive” each time.
For `C=CC(=O)Nc1cccc(Nc2nc(Nc3ccc(N4CCN(C(C)=O)CC4)cc3OC)ncc2C(F)(F)F)c1`, the Potency entry in experiment [1] and in experiment [2] was “inactive” each time.
Consider `COc1cccc(-c2cc(NCc3ccc4c(c3)OCO4)nc(N)n2)c1`, for which the Potency entry in experiment [1] and in experiment [2] was “inactive” each time.
Take `CC(C)CC1NC(=O)C2CC3(O)c4ccccc4NC3N2C1=O` (stereo not given): the Potency entry in experiment [1] and in experiment [2] was “inactive” each time.
As to `CN(c1ccccc1CNc1nc(Nc2ccc3c(c2)CC(=O)N3)ncc1C(F)(F)F)S(C)(=O)=O`, the Potency entry in experiment [1] and in experiment [2] was “inactive” each time.
As for `C=C1[C@@H]2CC[C@@H]3[C@@](CCC4C(C(=O)O)(C(=O)O)C[C@@H](O[C@@H]5O[C@H](CO)[C@@H](O)[C@H](O)[C@H]5OC(=O)CC(C)C)C[C@]43C)(C2)[C@H]1O` (stereo not given in full), the Potency result in experiment [1] and in experiment [2] was “inactive” throughout.
Consider `COc1cc2c(cc1OC)CC(=O)N(CCCNC[C@H]1Cc3cc(OC)c(OC)cc31)CC2`, for which the Potency result in experiment [1] and in experiment [2] was “inactive” throughout.
Take `O=C(O)CCCCCC[C@H]1C(=O)NC(=O)N1CC[C@@H](O)C1CCCCC1`: the Potency result in experiment [1] and in experiment [2] was “inactive” each time.
Turning to `C[C@H]1CC(=O)Nc2cccc(-c3cnn(C(C)(C)C)c3)c2N1`, the Potency entry in experiment [1] and in experiment [2] was “inactive” in each case.
For the compound `CC12CCC3c4ccc(OC5OC(C(=O)O)C(O)C(O)C5O)cc4CCC3C1CCC2O` (stereo not given), the Potency result in experiment [1] and in experiment [2] was “inactive” each time.
As to `CC(C)c1c2cc(-c3ccnc(NC4CCC(NC5CCOCC5)CC4)n3)ccc2nn1C` (stereo not given), the Potency entry in experiment [1] and in experiment [2] was “inactive” throughout.
For `O=c1[nH]ccc2cc(OC3CCNCC3)ccc12`, the Potency entry in experiment [1] and in experiment [2] was “inactive” in each case.
For `CC(=O)c1cc(C(=O)N[C@@H](C)Cn2ccc(-c3ccc(C#N)c(Cl)c3)n2)[nH]n1`, the Potency result in experiment [1] and in experiment [2] was “inactive” in each case.
Take `CC1CCN(C(=O)CC#N)CC1N(C)c1ncnc2[nH]ccc12` (stereo not given): the Potency entry in experiment [1] and in experiment [2] was “inactive” each time.
For `CC1(C)CC(NC(=O)C(=O)Nc2ccc(Br)cc2)CC(C)(C)N1`, the Potency result in experiment [1] and in experiment [2] was “inactive” throughout.
In the case of `C[C@@H]1C[C@@H]([C@@H](O)C(C)(C)O)O[C@H]2C[C@@]3(C)C(=C12)C[C@H](O)[C@H]1[C@@]2(C)CCC(=O)C(C)(C)C2CC[C@@]13C` (stereo not given in full), the Potency entry in experiment [1] and in experiment [2] was “inactive” each time.
Regarding `C[C@H]1[C@H](O)O[C@@H]2O[C@@]3(C)CC[C@H]4[C@H](C)CC[C@@H]1[C@@]24OO3`, the Potency result in experiment [1] and in experiment [2] was “inactive” throughout.
With `CC1(C)CC[C@]2(C(=O)O)CC[C@]3(C)C(=CCC4[C@@]5(C)CC[C@H](O[C@@H]6O[C@H](CO)[C@@H](O)[C@H](O)[C@H]6O[C@@H]6O[C@H](CO)[C@@H](O)[C@H](O)[C@H]6O)[C@@](C)(CO)C5CC[C@]43C)[C@@H]2C1` (stereo not given in full), the Potency result in experiment [1] and in experiment [2] was “inactive” each time.
